Compounds with a hit are over-represented: about 4.8% of the library has one in this group of screens.
SMARCA2 act – SMARCA2 function activation, primary screen. MG213 cells, MMTV-luciferase reporter, dexamethasone, overnight. activation, % at 9.1 µM. 1% of 370,000 active; in the data active = activation above about 7.8%;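 note: 0% = vehicle wells and 100% = reference activator wells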
hgDAF-12 ag – activates the H. glycines DAF-12 receptor ligand-binding domain. HEK293 GAL4-hgDAF12 UAS-luciferase reporter, agonist luminescence; normalized to butyrate control. activation, % at 6.8 µM. 1.8% of 370,000 active. AID 687014;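 active = activation above a cutoff set at the mean of all screened compounds plus 3 SD, cut at about 10% in these data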;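 note: 0% = DMSO wells and 100% = sodium butyrate wells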
ssDAF-12 act – activates DAF-12 receptor from parasite S. stercoralis; HEK293 ssDAF-12/GRIP1 lit1-tk-luc reporter, luminescence; % of 3 µM dafachronic acid response; 1% of 370,000 active; activation, % at 6.8 µM;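 active = activation above the mean over all tested compounds plus 3 SD, cut at about 0.9% in these data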;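 note: 0% = DMSO-only wells and 100% = 3 µM delta7-dafachronic acid wells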
DAX1 inh-1 – DAX1 (NR0B1) inhibition, primary screen; HEK293T StAR-luciferase reporter, SF-1/DAX-1 repression relief; 1.1% of 370,000 active; inhibition, % at 6.8 µM;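 active = inhibition above the mean over all tested compounds plus 3 SD, cut at about 3.6% in these data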;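 note: 0% = DAX-1 cells with DMSO and 100% = cells lacking DAX-1 with DMSO; higher inhibition means more luminescence from relief of DAX-1 repression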
DAX1 inh-2 – inhibitors of human orphan nuclear receptor DAX1 (NR0B1); AID 504766; 0.99% of 340,000 active; HEK293 Gal4-DAX1 luciferase reporter, luminescence; P51843; inhibition, % at 6.75 µM;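 active = inhibition above the mean over all tested compounds plus 3 SD, cut at about 4.2% in these data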;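 note: 0% = DAX1-transfected cells with DMSO and 100% = empty-vector control cells with DMSO; inhibition shows as a rise in luminescence from relieved DAX1 repression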
Target sequence (P51843 207-470 limits assumed): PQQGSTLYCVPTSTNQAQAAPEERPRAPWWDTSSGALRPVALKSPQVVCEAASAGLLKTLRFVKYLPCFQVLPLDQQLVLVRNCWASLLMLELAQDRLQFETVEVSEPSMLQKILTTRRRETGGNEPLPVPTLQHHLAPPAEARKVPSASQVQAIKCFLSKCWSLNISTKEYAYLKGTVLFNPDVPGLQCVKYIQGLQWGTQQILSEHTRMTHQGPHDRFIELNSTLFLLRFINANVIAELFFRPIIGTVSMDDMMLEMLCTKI
hcDAF-12 act – H. contortus DAF-12 activation, primary screen; HEK293 hcDAF-12 lit1-tk-luc reporter, luminescence; 0% DMSO, 100% Δ7-dafachronic acid; activation, % at 6.8 µM; 1.4% of 370,000 active;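 active = activation above the mean of all tested compounds plus 3 SD, cut at about 5.5% in these data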;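 note: 100% = response to 3 µM Δ7-dafachronic acid high control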
hgDAF12 ag – confirmation of H. glycines DAF-12 agonists | activation, % at 6.8 µM | HEK293 GAL4-hgDAF12 luciferase reporter, agonist mode; percent of butyrate response | shares compounds with hgDAF-12 ag | 80% of 3,300 active;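 active = mean activation over triplicate wells above the hit cutoff derived from the earlier primary screen, cut at about 11% in these data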;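 note: 0% = DMSO low control and 100% = 2 mM sodium butyrate high control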
LXRb DAF12 ctr – LXR-beta agonism as DAF-12 counter-screen; activation, % at 6.8 µM; 3,300 tested, under 10 active; AID 743051; HEK293 Gal4-LXR luciferase reporter, 24 h; shares compounds with hgDAF-12 ag;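 active = mean activation of the triplicate above a set limit carried over from the primary screen, none filed active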
Target sequence (P55055 whole entry, looked up, the tested form may be a part): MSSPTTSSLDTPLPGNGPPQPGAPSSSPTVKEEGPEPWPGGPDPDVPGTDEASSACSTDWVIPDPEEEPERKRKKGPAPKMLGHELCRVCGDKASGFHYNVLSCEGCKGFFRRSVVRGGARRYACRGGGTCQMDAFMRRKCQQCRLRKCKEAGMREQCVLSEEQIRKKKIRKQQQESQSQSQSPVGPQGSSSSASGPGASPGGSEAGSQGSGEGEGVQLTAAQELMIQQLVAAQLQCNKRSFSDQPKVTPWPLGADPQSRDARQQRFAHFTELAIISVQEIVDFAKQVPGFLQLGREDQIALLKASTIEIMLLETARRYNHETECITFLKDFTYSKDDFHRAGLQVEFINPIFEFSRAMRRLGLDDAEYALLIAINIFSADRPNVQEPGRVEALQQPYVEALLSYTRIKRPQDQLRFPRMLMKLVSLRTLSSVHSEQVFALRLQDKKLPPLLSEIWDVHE
* hit, by the source's call; x = not tested or not shown.

SMILES | SMARCA2 act | hgDAF-12 ag | ssDAF-12 act | DAX1 inh-1 | DAX1 inh-2 | hcDAF-12 act | hgDAF12 ag | LXRb DAF12 ctr
CC(C)(C)c1ccc(C(=O)Nc2ncn[nH]2)cc1 | 5.0 | 13.7* | -0.4 | 2.4 | 0.7 | 3.9 | 12.6* | 0.6
COCCc1ncc(CN2CCCCC2C(=O)Nc2ccc(Oc3ccccc3)nc2)cn1 (stereo unspecified) | 1.4 | 2.1 | -0.8 | 0.7 | 0.1 | -1.9 | x | x
O=C(Nc1nsc(-c2ccccc2)n1)c1ccc(F)cc1 | 5.5 | 16.4* | -0.5 | 2.6 | 2.6 | 2.7 | 10.2 | 0.4
CC(=O)Nc1c(O)nc(SCC(=O)Nc2ccc(C(C)=O)cc2)[nH]c1=O | 4.5 | 14.4* | -0.7 | -0.4 | 0.9 | 2.8 | 11.7* | 0.2
CS/C(N)=N/N=C/c1c(O)ccc2ccccc12 | 1.6 | 19.2* | 1.0* | 2.0 | 0.4 | 4.6 | 13.1* | 0.3
COc1ccccc1CC(=O)NC1CCCCCC1 | -2.6 | 13.2* | -2.0 | -0.1 | 0.2 | -1.2 | 1.1 | 0.0
Cc1ccc(NC(=S)c2nc3ccccc3[nH]2)cc1 | 6.3 | 14.4* | 1.0* | 2.6 | 1.6 | 6.5* | 16.7* | 0.7
COc1cccc(NC(=O)c2cnn(-c3ccccc3)c2C)c1 | 2.6 | 17.6* | 1.2* | 2.8 | 0.6 | 6.3* | 13.9* | 0.8
O=C(Nc1ccc2c(c1)OCCO2)c1ccc(Cl)cc1 | 5.5 | 15.3* | 0.6 | 1.5 | 1.7 | 4.8 | 14.8* | 0.9
N=c1oc2ccccc2cc1C(=O)NC1CCCCCC1 | 3.3 | 14.0* | 0.3 | 1.5 | 0.2 | 1.9 | 14.0* | 0.7
Cc1nn(Cc2ccccc2Cl)c(Cl)c1C(=O)NCCc1ccccc1 | 7.3 | 16.9* | -0.2 | 4.0* | 2.9 | 2.6 | 15.1* | 0.7
CS/C(N)=N/N=C/c1cc(C)ccc1O | 3.2 | 17.7* | -0.5 | 2.3 | 4.3* | 5.0 | 13.8* | 1.0
CCOC(=O)c1c(C)[nH]c(C(=O)CSc2ccccc2)c1C | 4.0 | 17.8* | 0.8 | 3.5 | -0.3 | 5.6* | 13.7* | 1.1
CCn1ncc(C(=O)Nc2cccc(Cl)c2)c1C | 1.6 | 18.1* | 0.9* | 2.8 | 2.9 | 5.3 | 11.8* | 0.4
Cc1ccc(C(=O)Nc2nc(C)c(C(=O)Nc3ccc4c(c3)CCC4)s2)cc1 | 4.5 | 16.9* | 1.3* | -0.4 | -0.5 | 3.4 | 17.0* | 0.3
CCCCC(=O)N1CCCC(c2nc(-c3cccc(OC)c3)no2)C1 (stereo unspecified) | 2.3 | 14.9* | -1.4 | 1.5 | 1.6 | 0.9 | 5.6 | 0.3
CCCCOC(=O)Nc1ccc(N2CCCCC2)cc1 | 1.4 | 13.4* | -0.2 | 3.5 | 1.2 | 3.7 | 13.4* | 0.7
O=C(Nc1ccc(F)cc1)OCc1cn(Cc2ccccc2C(F)(F)F)nn1 | -2.0 | 2.1 | -1.0 | -0.6 | x | -1.8 | x | x
CCCNC(=O)c1cc(-c2ccco2)on1 | 0.2 | 47.4* | -0.8 | 0.0 | 1.9 | 4.1 | 36.9* | 0.3
COCCNc1nc(Oc2ccc(NC(C)=O)cc2)c2sc(-c3ccccc3)cc2n1 | -0.5 | 0.8 | -1.3 | -0.3 | x | -0.7 | x | x
CC(C)[C@@H](C)/C=C/[C@@H](C)[C@H]1CC[C@@H]2[C@]1(C)CCC1[C@]23C=C[C@]2(C[C@@H](O)CC[C@]12C)N(c1ccc(F)cn1)O3 (stereo partly specified) | 3.7 | 3.1 | -0.1 | 1.3 | x | 1.7 | x | x
COC(=O)c1sc2nc3c(cc2c1N)COC(C)(C)C3 | 2.7 | 16.5* | 0.1 | 4.0* | 1.4 | 2.5 | 16.9* | 0.7
CCN(C(=O)CSc1nnc(-c2cccc(F)c2)n1N)c1c(N)n(Cc2ccccc2)c(=O)[nH]c1=O | -0.8 | 18.7* | -0.6 | 0.1 | 1.6 | -0.7 | -0.8 | 0.0
C[C@H]1COc2cccc(F)c2S(=O)(=O)N1C | -0.7 | 0.3 | -1.8 | 0.8 | x | -0.9 | x | x
CCc1ccc(-c2csc(NC(=O)Oc3ccccc3)n2)cc1 | 5.7 | 14.7* | 0.3 | 2.5 | 0.7 | 0.6 | 6.5 | 0.2
SMILES | SMARCA2 act | hgDAF-12 ag | ssDAF-12 act | DAX1 inh-1 | DAX1 inh-2 | hcDAF-12 act | hgDAF12 ag | LXRb DAF12 ctr
O=C(/C=C/c1ccnc2ccccc12)c1cccs1 | 6.5 | 13.9* | -0.1 | 2.5 | 0.6 | 4.0 | 14.6* | 0.8
CC(=O)Nc1ccc2c(c1)-c1ccc(F)cc1C2 | -0.1 | 3.6 | -1.2 | -0.4 | -0.3 | 0.8 | x | x
C/C(=N\NC(=O)c1nn(C)cc1Br)c1cccc(NC(=O)c2ccncc2)c1 | 6.5 | 17.9* | 0.2 | 1.7 | 3.1 | 4.7 | 3.1 | 0.1
Cc1cc(NC(=O)c2nn3cccnc3c2Cl)no1 | 6.5 | 13.6* | 0.7 | 3.1 | 0.3 | 2.3 | 14.6* | 0.8
NC(=O)c1ncn([C@@H]2O[C@H](C(=O)N[C@H](Cc3ccccc3)C(=O)N3CCN(CC(=O)Nc4ccccn4)CC3)[C@@H](O)[C@H]2O)n1 | 1.4 | 2.1 | -0.8 | -0.1 | x | -0.5 | x | x
O=C(/C=C/c1ccccc1[N+](=O)[O-])Nc1ccccc1 | 5.3 | 17.6* | 0.2 | 4.0* | 6.7* | 5.5 | 16.2* | 0.7
O=C1C[C@@H](C(=O)Nc2ccc(Cl)cc2)[C@@H](c2ccccc2)O1 | 0.9 | -1.5 | -1.7 | -0.9 | x | 0.5 | x | x
COc1cccc(NC(=O)C2CC2)c1 | 1.0 | 0.6 | -1.2 | 0.2 | 2.0 | 0.1 | x | x
COc1cccc(NC(=O)Nc2cc(C)ccc2F)c1 | 2.1 | 5.6 | -0.9 | 1.3 | 0.2 | 0.2 | x | x
CC(C)CNS(=O)(=O)/C=C/c1ccc(F)cc1CNC(=O)OC(C)(C)C | -2.7 | 1.1 | -2.0 | -1.4 | x | -2.9 | x | x
O=C(/C=C/c1ccco1)Nc1nc(-c2ccccc2)cs1 | 2.4 | 5.2 | -1.7 | 1.3 | 2.6 | -0.6 | x | x
OCCOCCNc1ncnc2c1cnn2-c1ccc(Cl)cc1 | 6.2 | 14.9* | 0.1 | 4.5* | 3.3 | 5.0 | 16.9* | 0.8
COc1ccc(C(=O)CNc2ccccc2Br)cc1 | 1.9 | 2.4 | -1.0 | 0.2 | 1.1 | 1.0 | x | x
Cc1ccc(SCCSc2nc(N)cc(=O)[nH]2)cc1 | -4.0 | -1.8 | -1.7 | -0.2 | 0.1 | 0.2 | x | x
N/C(=N\NC(=O)c1cccs1)c1cc2cc(Cl)ccc2oc1=O | 5.5 | 19.4* | -1.5 | 2.7 | 0.2 | 4.9 | 2.3 | 0.1
CCOC(=O)N1CCC(NC(=O)c2cc3ccccn3n2)CC1 | 1.6 | 15.8* | -1.7 | 0.5 | -0.3 | -0.5 | -0.6 | 0.0
N#Cc1c(NC(=O)CSc2nnc(-c3ccccc3)o2)sc2c1CCCC2 | x | x | x | x | -0.3 | x | x | x
COC(=O)[C@]12C[C@H](CC(=O)NCCCN3CCCC3=O)C(=O)N(CCC3=CCCCC3)C1=C[C@H](COCc1ccccc1)O[C@@H]2C | 0.7 | -0.3 | -1.5 | -1.6 | x | -0.3 | x | x
COC(=O)C1=C(C)N(C)C(=NCc2ccc3c(c2)OCO3)NC1c1ccc(F)cc1 (stereo unspecified) | 2.8 | 0.5 | -0.9 | -0.2 | x | -1.0 | x | x

Screening results from PubChem.
